PubChem BioAssay (EPA / NIEHS)
Records with an inconclusive call do not appear. Calls of active or inactive are those of the source. The calls were made as follows, unless noted: active = hit-call score of the fitted dose curve at least 0.9, where 1 is the maximum; inconclusive = response in the unintended direction; inactive = score below 0.9.

Experiments:
DIO1 (gene 1733) = assay: CCTE_GLTED_hDIO1: CCTE's human Deiodinase 1 (DIO1) Inhibition Assay, Great Lakes Toxicology and Ecology Division (GLTED) Lab (AID 2283987);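 also: isolated human DIO1 enzyme in a cell-free setup rather than cells; enzyme activity read as free iodide liberated from substrate via Sandell-Kolthoff colorimetry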
Method in brief: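 Cell-free human DIO1 enzyme was incubated with test chemical for 3 h, and iodide released from substrate was measured by Sandell-Kolthoff absorbance. Loss of signal versus DMSO baseline indicated inhibition; plates were run in triplicate.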

[1] = CCTE_Harrill_HTTr_Viability_DMEM_12hr: (Pilot) CCTE's 12-hour Cell Viability Assessment for the High-Throughput Transcriptomics (HTTr) Platform, in MCF-7 cells cultured in DMEM + 10% fetal bovine serum, Harrill Lab (AID 2283974; active = hit-call score of the fitted dose curve at least 0.9, where 1 is the maximum; inactive = score below 0.9)
Method in brief: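 MCF-7 cells in DMEM + 10% FBS exposed 12 h to an eight-point dilution series; membrane integrity scored by propidium iodide exclusion with high-content imaging, bidirectional fitting versus DMSO.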

[2] = CCTE_Harrill_HTTr_Viability_DMEM_24hr: (Pilot) CCTE's 24-hour Cell Viability Assessment for the High-Throughput Transcriptomics (HTTr) Platform, in MCF-7 cells cultured in DMEM + 10% fetal bovine serum, Harrill Lab (AID 2283975; active = hit-call score of the fitted dose curve at least 0.9, where 1 is the maximum; inactive = score below 0.9)
Method in brief: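 MCF-7 cells in DMEM with 10% FBS exposed for 24 hours to an eight-point dilution series. Membrane integrity by propidium iodide exclusion with high content imaging; bidirectional fit against DMSO.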

[3] = CCTE_Harrill_HTTr_Viability_PRF_DMEM_6hr: (Pilot) CCTE's 6-hour Cell Viability Assessment for the High-Throughput Transcriptomics (HTTr) Platform, in MCF-7 cells cultured phenol red-free DMEM + 10% charcoal-stripped fetal bovine serum, Harrill Lab (AID 2283976; active = hit-call score of the fitted dose curve at least 0.9, where 1 is the maximum; inactive = score below 0.9)
Method in brief: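 MCF-7 cells in phenol red-free DMEM with 10% charcoal-stripped FBS exposed 6 hours to an eight-point dilution series. Propidium iodide exclusion imaged; curves fitted bidirectionally against DMSO.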

[4] = CCTE_Harrill_HTTr_Viability_PRF_DMEM_12hr: (Pilot) CCTE's 12-hour Cell Viability Assessment for the High-Throughput Transcriptomics (HTTr) Platform, in MCF-7 cells cultured in phenol red-free DMEM + 10% charcoal-stripped fetal bovine serum, Harrill Lab (AID 2283977; active = hit-call score of the fitted dose curve at least 0.9, where 1 is the maximum; inactive = score below 0.9)
Method in brief: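 MCF-7 cells in phenol red-free DMEM with 10% charcoal-stripped FBS exposed 12 hours to an eight-point dilution series. Viability assessed by high-content imaging of propidium iodide exclusion; bidirectional fit versus DMSO.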

[5] = CCTE_Harrill_HTTr_Viability_PRF_DMEM_24hr: (Pilot) CCTE's 24-hour Cell Viability Assessment for the High-Throughput Transcriptomics (HTTr) Platform, in MCF-7 cells cultured in phenol red-free DMEM + 10% charcoal-stripped fetal bovine serum, Harrill Lab (AID 2283980; active = hit-call score of the fitted dose curve at least 0.9, where 1 is the maximum; inactive = score below 0.9)
Method in brief: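 MCF-7 cells in phenol red-free DMEM with 10% charcoal-stripped FBS, eight-point dilution series, 24 h exposure. Membrane integrity by propidium iodide exclusion with high content imaging; bidirectional fit vs DMSO.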

[6] = CCTE_Harrill_HTTr_Apoptosis_DMEM_6hr: (Pilot) CCTE's 6-hour Apoptosis Assessment for the High-Throughput Transcriptomics (HTTr) Platform, in MCF-7 cells cultured in DMEM + 10% fetal bovine serum, Harrill Lab (AID 2283981; active = hit-call score of the fitted dose curve at least 0.9, where 1 is the maximum; inactive = score below 0.9)
Method in brief: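 Caspase-3/7 activation read by high content imaging with CellEvent Caspase 3/7 Green in MCF-7 cells (DMEM + 10% FBS), 6 h after dosing; eight-point dilution series. Bidirectional fitting relative to DMSO baseline.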

[7] = CCTE_Harrill_HTTr_Apoptosis_DMEM_12hr: (Pilot) CCTE's 12-hour Apoptosis Assessment for the High-Throughput Transcriptomics (HTTr) Platform, in MCF-7 cells cultured in DMEM + 10% fetal bovine serum, Harrill Lab (AID 2283982; active = hit-call score of the fitted dose curve at least 0.9, where 1 is the maximum; inactive = score below 0.9)
Method in brief: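 MCF-7 cells in DMEM + 10% FBS, exposed 12 h to an eight-point dilution series; caspase-3/7 activation imaged with CellEvent Green. Bidirectional fit versus DMSO.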

[8] = CCTE_Harrill_HTTr_Apoptosis_DMEM_24hr: (Pilot) CCTE's 24-hour Apoptosis Assessment for the High-Throughput Transcriptomics (HTTr) Platform, in MCF-7 cells cultured in DMEM + 10% fetal bovine serum, Harrill Lab (AID 2283983; active = hit-call score of the fitted dose curve at least 0.9, where 1 is the maximum; inactive = score below 0.9)
Method in brief: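 MCF-7 cells in DMEM + 10% FBS, eight-point dilution series, 24 h exposure. Caspase-3/7 activation imaged by high-content imaging with CellEvent Caspase 3/7 Green. Bidirectional curve fitting against DMSO baseline.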

[9] = CCTE_Harrill_HTTr_Apoptosis_PRF_DMEM_6hr: (Pilot) CCTE's 6-hour Apoptosis Assessment for the High-Throughput Transcriptomics (HTTr) Platform, in MCF-7 cells cultured phenol red-free DMEM + 10% charcoal-stripped fetal bovine serum, Harrill Lab (AID 2283984; active = hit-call score of the fitted dose curve at least 0.9, where 1 is the maximum; inactive = score below 0.9)
Method in brief: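 MCF-7 cells in phenol red-free DMEM + 10% charcoal-stripped FBS, eight-point dilution series, 6 h exposure. Caspase-3/7 activation imaged by high-content imaging with CellEvent Caspase 3/7 Green; bidirectional fit versus DMSO baseline.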

[10] = CCTE_Harrill_HTTr_Apoptosis_PRF_DMEM_24hr: (Pilot) CCTE's 24-hour Apoptosis Assessment for the High-Throughput Transcriptomics (HTTr) Platform, in MCF-7 cells cultured in phenol red-free DMEM + 10% charcoal-stripped fetal bovine serum, Harrill Lab (AID 2283986; active = hit-call score of the fitted dose curve at least 0.9, where 1 is the maximum; inactive = score below 0.9)
Method in brief: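 MCF-7 cells in phenol red-free DMEM with 10% charcoal-stripped FBS, exposed 24 h across an eight-point dilution series. Caspase-3/7 activation imaged with CellEvent Green by high content imaging; bidirectional fitting against DMSO.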

[11] = CCTE_Simmons_MITO_basal_resp_rate: CCTE's HepG2 Seahorse XF Respirometric Screening Assay at Basal Respiratory State, Simmons Lab (AID 2284001; active = hit-call score of the fitted dose curve at least 0.9, where 1 is the maximum; inactive = score below 0.9); details: actives raise or lower the signal
Method in brief: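 HepG2 respirometry; 7-pt titration 125 nM–100 uM final; kinetic OCR at 6 min intervals for 72 min; n=3 biological, technical singles; DMSO baseline, gain or loss fit; fenpyroximate (decrease) and 2,4-DNP (increase) controls.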

[12] = CCTE_Simmons_MITO_max_resp_rate: CCTE's HepG2 Seahorse XF Respirometric Screening Assay at Maximal Respiratory State [uncoupled], Simmons Lab (AID 2284002; active = hit-call score of the fitted dose curve at least 0.9, where 1 is the maximum; inactive = score below 0.9); details: actives raise or lower the signal
Method in brief: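 HepG2 oxygen consumption was read on a Seahorse XF96 after FCCP uncoupler injection, following test compound injection; 7 concentrations, 125 nM–100 uM final, three biological replicates. Bidirectional fitting against DMSO vehicle baseline.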

[13] = CCTE_Simmons_MITO_inhib_resp_rate: CCTE's HepG2 Seahorse XF Respirometric Screening Assay at Inhibited Respiratory State [full ETC block], Simmons Lab (AID 2284006; active = hit-call score of the fitted dose curve at least 0.9, where 1 is the maximum; inactive = score below 0.9); details: actives raise or lower the signal
Method in brief: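 HepG2 oxygen consumption was measured by Seahorse XF after compound, FCCP, then rotenone/antimycin A injections. Seven concentrations from 125 nM to 100 uM (final) were tested, with 6-min kinetic reads over 72 minutes. Inhibited-state OCR was fitted bidirectionally against DMSO.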

[14] = CCTE_Simmons_MITO_viability: CellTiter-Glo Viability Assessment for CCTE's HepG2 Seahorse XF Respirometric Screening Assay [post-hoc], Simmons Lab (AID 2284007);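 as to AC50: cells exposed to chemical for 90 min before the ATP read; actives lower ATP signal relative to DMSO baseline meaning reduced viability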
Method in brief: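 HepG2 cells exposed 90 min to 7 concentrations from 125 nM to 100 uM final, then ATP measured by luciferase luminescence. Three biological replicates per concentration; DMSO vehicle; dichlone control at 10 nM–100 uM.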

[15] = biological target: Nucleoli Translocation, AR (gene 367) (UniProt P10275); assay: UPITT_HCI_U2OS_AR_TIF2_Nucleoli_Antagonist: University of Pittsburgh U2OS Androgen Receptor-Transcriptional Intermediary Factor 2 (AR-TIF2) Antagonism High Content Imaging Assay for Nucleoli Translocation (AID 2283997)
Chain of Nucleoli Translocation, AR (gene 367) (P10275 whole entry, looked up, the tested form may be a part): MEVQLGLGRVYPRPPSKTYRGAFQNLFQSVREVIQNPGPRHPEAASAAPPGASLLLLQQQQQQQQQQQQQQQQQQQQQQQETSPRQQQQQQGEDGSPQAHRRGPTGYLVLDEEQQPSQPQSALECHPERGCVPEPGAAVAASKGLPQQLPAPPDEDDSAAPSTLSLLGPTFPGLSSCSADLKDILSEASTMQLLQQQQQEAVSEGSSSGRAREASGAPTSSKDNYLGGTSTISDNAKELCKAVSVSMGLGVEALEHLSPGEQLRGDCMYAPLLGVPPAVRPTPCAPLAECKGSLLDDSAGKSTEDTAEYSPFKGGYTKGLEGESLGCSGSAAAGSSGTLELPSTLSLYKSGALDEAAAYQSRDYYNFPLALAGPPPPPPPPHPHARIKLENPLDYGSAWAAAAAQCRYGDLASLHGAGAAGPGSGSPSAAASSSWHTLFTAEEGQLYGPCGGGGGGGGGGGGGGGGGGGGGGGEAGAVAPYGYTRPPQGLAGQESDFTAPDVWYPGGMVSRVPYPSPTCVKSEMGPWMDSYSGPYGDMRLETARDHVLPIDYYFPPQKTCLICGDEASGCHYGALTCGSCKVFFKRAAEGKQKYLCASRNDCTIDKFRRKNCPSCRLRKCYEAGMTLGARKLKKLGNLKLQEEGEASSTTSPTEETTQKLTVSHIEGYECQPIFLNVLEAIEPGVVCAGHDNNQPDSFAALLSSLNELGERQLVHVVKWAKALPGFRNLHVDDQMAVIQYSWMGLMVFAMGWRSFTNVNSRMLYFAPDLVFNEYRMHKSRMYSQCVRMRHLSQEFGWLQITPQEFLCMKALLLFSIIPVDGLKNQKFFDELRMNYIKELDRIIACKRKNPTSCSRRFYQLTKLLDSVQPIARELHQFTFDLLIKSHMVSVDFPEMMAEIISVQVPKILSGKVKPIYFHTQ
Method in brief: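 Measured quantity was AR-RFP fluorescence localized to nucleoli in engineered U2OS cells also bearing TIF2-GFP, acquired on automated high-content imagers. Primary testing used 20 uM compound; actives were confirmed in triplicate wells.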

[16] = biological target: Nucleoli Translocation, AR (gene 367) (UniProt P10275); assay: UPITT_HCI_U2OS_AR_TIF2_Nucleoli_Agonist: University of Pittsburgh U2OS Androgen Receptor-Transcriptional Intermediary Factor 2 (AR-TIF2) Agonism High Content Imaging Assay for Nucleoli Translocation (AID 2283998)
Method in brief: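 Cells express human AR fused to red fluorescent protein and TIF2 fused to GFP. Red fluorescence in the nucleolar region was quantified by high-content imaging and fitted as gain-of-signal against a DMSO baseline. Compounds were tested at 0.195 to 50 uM final (0.5% DMSO).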

[17] = biological target: Ratio of Nucleoli Translocation and Cytoplasm, AR (gene 367) (UniProt P10275); assay: UPITT_HCI_U2OS_AR_TIF2_Nucleoli_Cytoplasm_Ratio_Antagonist: University of Pittsburgh U2OS Androgen Receptor-Transcriptional Intermediary Factor 2 (AR-TIF2) Antagonism High Content Imaging Assay for Ratio of Nucleoli Translocation and Cytoplasm (AID 2283999);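 also: antagonists lower the DHT-driven ratio of nucleolar to cytoplasmic red signal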
Chain of Ratio of Nucleoli Translocation and Cytoplasm, AR (gene 367) (P10275 whole entry, looked up): as the sequence (P10275 whole entry, looked up, the tested form may be a part) above
Method in brief: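 U2OS cells co-expressing RFP-tagged human AR and GFP-tagged TIF2, antagonist mode with DHT as baseline. Nucleolar-to-cytoplasmic red fluorescence ratio imaged by high-content microscopy; final compound 20 uM (0.2% DMSO) primary, 0.195–50 uM (0.5% DMSO) concentration-response.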

[18] = biological target: Ratio of Nucleoli Translocation and Cytoplasm, AR (gene 367) (UniProt P10275); assay: UPITT_HCI_U2OS_AR_TIF2_Nucleoli_Cytoplasm_Ratio_Agonist: University of Pittsburgh U2OS Androgen Receptor-Transcriptional Intermediary Factor 2 (AR-TIF2) Agonism High Content Imaging Assay for Ratio of Nucleoli Translocation and Cytoplasm (AID 2284000);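 also: hits raise the red nucleolar to cytoplasm ratio above vehicle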
Method in brief: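 Read-out first: nucleolar-to-cytoplasm ratio of red (AR-RFP) signal, quantified by high-content imaging in U2OS cells co-expressing TIF2-GFP. Activity is scored as signal increase over DMSO. Single-point screening used 20 uM final (0.2% DMSO).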

CC(C)(C)c1cc(/C=C2\SC(N)=NC2=O)cc(C(C)(C)C)c1O
AC50 (DIO1 (gene 1733)): 3.01 µM (active)

CC1(C)NC(=O)N(c2ccc([N+](=O)[O-])c(C(F)(F)F)c2)C1=O
outcome [1]: inactive
outcome [2]: inactive
outcome [3]: inactive
outcome [4]: inactive
outcome [5]: inactive
outcome [6]: inactive
outcome [7]: inactive
outcome [8]: inactive
outcome [9]: inactive
outcome [10]: inactive
AC50 [11]: 37.2 µM (active)
AC50 [12]: 33.8 µM (active)
outcome [13]: inactive
outcome [14]: inactive

Oc1ccc2ccccc2c1
outcome [15]: inactive
outcome [16]: inactive
outcome [17]: inactive
outcome [18]: inactive

CCCCCCCCCCCC[N+](C)(C)C
AC50 (DIO1 (gene 1733)): 83.2 µM (active)
AC50 [12]: 37.8 µM (active)
outcome [13]: inactive
outcome [14]: inactive

O=C(O)Cn1c(=O)n(Cc2ccc(Br)cc2F)c(=O)c2ccc(Cl)cc21
outcome [15]: inactive
outcome [16]: inactive
outcome [17]: inactive
outcome [18]: inactive

O=c1c(-c2ccc(O)cc2)coc2cc(O)cc(O)c12
AC50 (DIO1 (gene 1733)): 2.42 µM (active)
outcome [15]: inactive
outcome [16]: inactive
outcome [17]: inactive
outcome [18]: inactive

CCOC(=O)O[C@H](C)OC(=O)c1ccc2c(c1)cc(C(=O)NC1CCN(C(C)C)CC1)n2Cc1cc(-c2ccc(Cl)s2)on1
AC50 (DIO1 (gene 1733)): 97.5 µM (active)

Cc1c2ccccc2c(C)c2c1ccc1ccccc12
AC50 [15]: 50 µM (active)
outcome [16]: inactive
outcome [17]: inactive
outcome [18]: inactive
AC50 [11]: 17.1 µM (active)
AC50 [12]: 26.1 µM (active)
outcome [13]: inactive
AC50 [14]: 19.4 µM (active)

CCCC(=O)OCCC(C)C
outcome [15]: inactive
outcome [16]: inactive
outcome [17]: inactive
outcome [18]: inactive

CCCCCCCCOC(=O)c1cc(O)c(O)c(O)c1
AC50 (DIO1 (gene 1733)): 101 µM (active)
AC50 [11]: 13.6 µM (active)
AC50 [12]: 11.5 µM (active)
outcome [13]: inactive

COCC(C)OCC(C)OCC(C)O (stereo not drawn)
outcome [15]: inactive
outcome [16]: inactive
outcome [17]: inactive
outcome [18]: inactive
